± gives the standard deviation of the averaged measurements.

The test system of test [1] is DLD1. Briefly: cell viability (CellTiter-Glo) relative to plate median (fraction of plate median); higher = more viable cells. Conditions: 5 µM; treatment time 24 h; reporter: 7TFP. The method, boiled down: (§1)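 After seeding in 384-well plates, colorectal cancer cell lines carrying stable lentiviral TCF/Wnt firefly luciferase reporters (7TFP or TCF4/Wnt) were left 24 h. Library compounds were then added at a final 5 µM for 24 h. A Tecan F500 reader measured firefly luciferase or CellTiterGlo luminescence on parallel plates, with each well normalised to the plate median by webcellHTS2 (additive, no log transformation), and two independent replicates averaged.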

The test system of test [2] is HCT116. The description is as above. To be noted: 5 µM; treatment time 24 h; reporter: TCF4/Wnt. The method in brief: as §1
The test system of test [3] is SW480. Described as above. To be noted: 5 µM; treatment time 24 h; reporter: 7TFP. The method, boiled down:
as §1

Test [4] deals with DLD1. As to the kind of experiment: TCF/Wnt firefly luciferase reporter signal relative to plate median (fraction of plate median); higher = higher Wnt reporter signal. To be noted: 5 µM; treatment time 24 h; reporter: 7TFP. The method, boiled down: as §1
Test [5] has as its system SW480. Described as above. To be noted: 5 µM; treatment time 24 h; reporter: 7TFP. The method in brief: as §1

On to `COc1ccc2c(c1)[nH]c1c(C)nccc12`, for which the cell viability in test [1] worked out at 0.98 ± 0.028; in test [2] it was 0.904 ± 0.04; in test [3] it was 0.964 ± 0.036. For the same compound, the entries for the “TCF/Wnt firefly luciferase reporter signal” value in test [4] and in test [5] were 0.623 ± 0.067 and 0.625 ± 0.097, respectively.

`COC(=O)C(c1ccccc1)C1CCCCN1` (stereo not given): the figures for the cell viability in test [1], in test [2] and in test [3] were 1.025 ± 0.0071, 1.05 ± 0.064 and 1.01 ± 0.035, respectively. The entries for the “TCF/Wnt firefly luciferase reporter signal” value in test [4] and in test [5] were 1.03 ± 0.021 and 1.04 ± 0.088, respectively.

`CCCC(C)(COC(N)=O)COC(=O)NC(C)C` (stereo not given): the figures for the cell viability in test [1], in test [2] and in test [3] were 1.06 ± 0.014, 0.994 ± 0.14 and 0.97 ± 0.0042, respectively. Further, the “TCF/Wnt firefly luciferase reporter signal” value is 0.887 ± 0.088 in test [4] and 0.992 ± 0.082 in test [5].

For `COS(C)(=O)=O`, the cell viability in test [1] was 1.07 ± 0.071; in test [2], 0.901 ± 0.021; in test [3] it was 1.015 ± 0.0071. The “TCF/Wnt firefly luciferase reporter signal” value in test [4] came to 0.98 ± 0.14; in test [5] it was 0.958 ± 0.074.

As for `COP(=O)(OC)OC=C(Cl)Cl`, the cell viability in test [1] amounted to 1.05 ± 0.014; in test [2], 0.94 ± 0.099; in test [3], 0.994 ± 0.037. The “TCF/Wnt firefly luciferase reporter signal” value turned out to be 1.04 ± 0.18 in test [4] and 1.03 ± 0.028 in test [5].

As to `CCCCCCCCCCCC[C@@H](O)[C@H]1CC[C@H]([C@H](O)CCCC[C@H](O)CCCCC[C@@H](O)CC2=CC(C)OC2=O)O1` (stereo not given in full) [annonacin], the results for the cell viability in test [1], in test [2] and in test [3] were 0.926 ± 0.076, 0.933 ± 0.014 and 0.92 ± 0.092, respectively. Also, the “TCF/Wnt firefly luciferase reporter signal” value in test [4] came out at 0.987 ± 0.075; in test [5] it was 0.923 ± 0.018.

For the compound `Cc1cc(O)ccc1Cl`, the cell viability was determined as 1.04 ± 0.035 in test [1], 0.994 ± 0.023 in test [2] and 1.02 ± 0.028 in test [3]. The “TCF/Wnt firefly luciferase reporter signal” value in test [4] was 0.941 ± 0.015; in test [5] it was 0.834 ± 0.069.

In the case of `CN1CCc2cc3c(cc2[C@H]1[C@@H]1OC(=O)c2c1ccc1c2OCO1)OCO3`, the cell viability in test [1] is 1.06 ± 0.014; in test [2], 1.07 ± 0.13; in test [3], 1.05 ± 0.05. For the same compound, the “TCF/Wnt firefly luciferase reporter signal” value came to 0.9 ± 0.011 in test [4] and 1.045 ± 0.0071 in test [5].

As to `COc1cccc(C=O)c1OC`, the figures for the cell viability in test [1], in test [2] and in test [3] were 1.01 ± 0.022, 1.1 ± 0.15 and 1 ± 0.043, respectively. Moreover, the “TCF/Wnt firefly luciferase reporter signal” value worked out at 1.03 ± 0.073 in test [4] and 0.914 ± 0.088 in test [5].

Regarding `COC(=O)C1=CO[C@@H](C)[C@@H]2CN3CC[C@@]4(C(=O)Nc5ccccc54)[C@H]3C[C@H]12`, the cell viability in test [1] is 1.1 ± 0.085; in test [2], 1.07 ± 0.014; in test [3] it was 1.08 ± 0.035. Moreover, the “TCF/Wnt firefly luciferase reporter signal” value in test [4] stood at 1.02 ± 0.12; in test [5], 0.96 ± 0.028.

On to `C/C=C/[C@H]1O[C@@](O)([C@@H](C)[C@H](O)[C@H](C)[C@H]2OC(=O)/C(OC)=C/C(C)=C/[C@@H](C)[C@@H](O)[C@@H](CC)[C@@H](O)[C@H](C)C/C(C)=C/C=C/[C@@H]2OC)C[C@@H](O[C@H]2C[C@@H](O)[C@H](OC(N)=O)[C@@H](C)O2)[C@@H]1C` [Concanamycin A], for which the results for the cell viability in test [1], in test [2] and in test [3] were 0.886 ± 0.095, 0.998 ± 0.059 and 1.04 ± 0.035, respectively. The “TCF/Wnt firefly luciferase reporter signal” value in test [4] was found to be 0.806 ± 0.2; in test [5], 0.9 ± 0.12.

On to `N#C/C(=C\c1cccc(O)c1)C(=O)O` [alpha-CYANO-3-HYDROXYCINNAMIC ACID], for which the figures for the cell viability in test [1], in test [2] and in test [3] were 1.05 ± 0.028, 1.01 ± 0.033 and 1.04 ± 0.028, respectively. The entries for the “TCF/Wnt firefly luciferase reporter signal” value in test [4] and in test [5] were 1.15 ± 0.18 and 1.02 ± 0.014, respectively.

Consider `COc1cc2c(cc1O)C[C@H]1c3c(cc(O)c(OC)c3-2)CCN1C`, for which the cell viability in test [1] worked out at 1.02 ± 0.095; in test [2], 1.06 ± 0.086; in test [3], 1.12 ± 0.13. Besides, the “TCF/Wnt firefly luciferase reporter signal” value in test [4] was 0.882 ± 0.033; in test [5], 1.01 ± 0.17.

In the case of `CCNc1nc(Cl)nc(NCC)n1`, the cell viability in test [1] is 0.955 ± 0.028; in test [2] it was 1.065 ± 0.0071; in test [3], 1.02 ± 0.03. In addition, the “TCF/Wnt firefly luciferase reporter signal” value in test [4] came to 0.9375 ± 0.005; in test [5], 0.886 ± 0.034.

The record behind these values is the supplement of paper PMC6522484.
